Laboratory results as given in PubChem BioAssay AID1159580 (chemical genetic matrix, 2015).
Among all 5,500 compounds or so, about 2,000 (36%) were called active. Another 18% or so got no clear call; they are omitted. Rule as the data show it: active = normalized growth mostly below about 0.91 (no sharp cut-off); inconclusive = no clear call, values can overlap the other calls; inactive = mostly above about 0.92. The list shows a part of the results.

Assay: chemical genetic growth profiling, strain panel (AID 1159580);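 also: tested at 20 µM; growth read once vehicle control cultures reached saturation at 30 °C; 1 = growth at the plate median or of vehicle wells; lower values mean less growth of the strain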
Conditions: growth OD

Measured: normalized growth

CN1CCC(=C2c3ccccc3Sc3ccccc32)CC1
active: S. cerevisiae deletion strains, locus YLR039C, strain RIC1, active compounds read low 1.34 [resistant] | S. cerevisiae deletion strains, locus YLR262C, strain YPT6, active compounds read low 1.44 [resistant]
inactive: S. cerevisiae deletion strains, locus YJR075W, strain HOC1, active compounds read low 0.935 | S. cerevisiae deletion strains, locus YKL009W, strain mrt4, active compounds read low 0.982 | S. cerevisiae deletion strains, locus YKL068W, active compounds read low 1 | S. cerevisiae deletion strains, locus YKL085W, strain MDH1 (second series), active compounds read low 0.999 | S. cerevisiae deletion strains, locus YKL085W, strain MDH1, active compounds read low 0.999 | S. cerevisiae deletion strains, locus YKL160W, strain elf1, active compounds read low 1 | S. cerevisiae deletion strains, locus YKL190W, strain CNB1, active compounds read low 1 | S. cerevisiae deletion strains, locus YKR001C, strain vps1, active compounds read low 0.996 | S. cerevisiae deletion strains, locus YKR026C, strain gcn3, active compounds read low 1.03 | S. cerevisiae deletion strains, locus YKR091W, strain srl3, active compounds read low 1.03 | S. cerevisiae deletion strains, locus YLL001W, strain dnm1, active compounds read low 1.03 | S. cerevisiae deletion strains, locus YLL026W, active compounds read low 1.02 | S. cerevisiae deletion strains, locus YLL041C, strain sdh2, active compounds read low 1.01 | S. cerevisiae deletion strains, locus YLR027C, strain aat2, active compounds read low 1.02 | S. cerevisiae deletion strains, locus YLR058C, strain SHM2, active compounds read low 1 | S. cerevisiae deletion strains, locus YLR102C, strain apc9, active compounds read low 1.01 | S. cerevisiae deletion strains, locus YLR113W, strain HOG1, active compounds read low 0.979 | S. cerevisiae deletion strains, locus YLR221C, strain rsa3, active compounds read low 1 | S. cerevisiae deletion strains, locus YLR258W, strain gsy2, active compounds read low 1.04 | S. cerevisiae deletion strains, locus YLR262C, strain YPT6 (second series), active compounds read low 1.13 | S. cerevisiae deletion strains, locus YLR268W, strain sec22, active compounds read low 1.06 | S. cerevisiae deletion strains, locus YLR320W, strain mms22, active compounds read low 1.01 | S. cerevisiae deletion strains, locus YLR330W, strain CHS5, active compounds read low 0.994 | S. cerevisiae deletion strains, locus YLR342W, strain FKS1 (second series), active compounds read low 0.859 | S. cerevisiae deletion strains, locus YLR342W, strain FKS1, active compounds read low 1.03 | S. cerevisiae deletion strains, locus YLR357W, strain rsc2, active compounds read low 1.04 | S. cerevisiae deletion strains, locus YLR370C, strain arc18, active compounds read low 1.02 | S. cerevisiae deletion strains, locus YLR371W, strain rom2, active compounds read low 1.02 | S. cerevisiae deletion strains, locus YLR384C, strain iki3, active compounds read low 1.02 | S. cerevisiae deletion strains, locus YLR418C, strain cdc73, active compounds read low 0.874 | S. cerevisiae deletion strains, locus YML016C, strain PPZ1, active compounds read low 0.998 | S. cerevisiae deletion strains, locus YML032C, strain rad52, active compounds read low 1.01 | S. cerevisiae deletion strains, locus YML120C, strain ndi1, active compounds read low 0.985 | S. cerevisiae deletion strains, locus YML124C, strain tub3, active compounds read low 1.02 | S. cerevisiae deletion strains, locus YMR058W, strain fet3, active compounds read low 1.01 | S. cerevisiae deletion strains, locus YMR078C, strain ctf18, active compounds read low 1 | S. cerevisiae deletion strains, locus YMR125W, strain sto1, active compounds read low 1.03 | S. cerevisiae deletion strains, locus YMR129W, active compounds read low 1.01 | S. cerevisiae deletion strains, locus YMR205C, strain PFK2, active compounds read low 1.06 | S. cerevisiae deletion strains, locus YMR223W, strain ubp8, active compounds read low 0.962 | S. cerevisiae deletion strains, locus YMR231W, strain pep5, active compounds read low 1.02 | S. cerevisiae deletion strains, locus YMR263W, strain SAP30, active compounds read low 0.969 | S. cerevisiae deletion strains, locus YMR307W, strain GAS1, active compounds read low 1.05 | S. cerevisiae deletion strains, locus YNL067W, strain RPL9B, active compounds read low 0.997 | S. cerevisiae deletion strains, locus YNL071W, strain lat1, active compounds read low 1.01 | S. cerevisiae deletion strains, locus YNL128W, strain TEP1, active compounds read low 1.01 | S. cerevisiae deletion strains, locus YNL153C, strain GIM3, active compounds read low 0.982 | S. cerevisiae deletion strains, locus YNL183C, strain NPR1, active compounds read low 0.892 | S. cerevisiae deletion strains, locus YNL209W, strain ssb2, active compounds read low 1 | S. cerevisiae deletion strains, locus YNL233W, strain BNI4, active compounds read low 1 | S. cerevisiae deletion strains, locus YNL248C, strain rpa49, active compounds read low 0.958 | S. cerevisiae deletion strains, locus YNL250W, strain rad50, active compounds read low 1.01 | S. cerevisiae deletion strains, locus YNL271C, strain bni1, active compounds read low 1.02 | S. cerevisiae deletion strains, locus YNL298W, strain CLA4, active compounds read low 1 | S. cerevisiae deletion strains, locus YNL307C, strain MCK1, active compounds read low 0.993 | S. cerevisiae deletion strains, locus YNL322C, strain KRE1 (second series), active compounds read low 1.03 | S. cerevisiae deletion strains, locus YNL322C, strain KRE1, active compounds read low 1.01 | S. cerevisiae deletion strains, locus YNR049C, strain mso1, active compounds read low 1.02 | S. cerevisiae deletion strains, locus YNR052C, strain pop2, active compounds read low 0.973 | S. cerevisiae deletion strains, locus YOL006C, strain TOP1, active compounds read low 0.879 | S. cerevisiae deletion strains, locus YOL012C, strain htz1 0.875 | S. cerevisiae deletion strains, locus YOL147C, strain pex11, active compounds read low 1.01 | S. cerevisiae deletion strains, locus YOR001W, strain rrp6, active compounds read low 0.97 | S. cerevisiae deletion strains, locus YOR061W, strain CKA2, active compounds read low 1.01 | S. cerevisiae deletion strains, locus YOR069W, strain VPS5, active compounds read low 0.996 | S. cerevisiae deletion strains, locus YOR070C, strain gyp1, active compounds read low 1.02 | S. cerevisiae deletion strains, locus YOR080W, strain dia2, active compounds read low 1.03 | S. cerevisiae deletion strains, locus YOR083W, strain WHI5, active compounds read low 0.96 | S. cerevisiae deletion strains, locus YOR106W, strain vam3, active compounds read low 0.966 | S. cerevisiae deletion strains, locus YOR136W, strain idh2, active compounds read low 1.04 | S. cerevisiae deletion strains, locus YOR144C, strain elg1, active compounds read low 1.01 | S. cerevisiae deletion strains, locus YOR184W, strain ser1, active compounds read low 1.03 | S. cerevisiae deletion strains, locus YOR231W, strain MKK1, active compounds read low 0.99 | S. cerevisiae deletion strains, locus YOR265W, strain rbl2, active compounds read low 1.02 | S. cerevisiae deletion strains, locus YOR270C, strain vph1, active compounds read low 0.933 | S. cerevisiae deletion strains, locus YOR290C, strain snf2, active compounds read low 0.973 | S. cerevisiae deletion strains, locus YOR316C, strain cot1, active compounds read low 1.01 | S. cerevisiae deletion strains, locus YPL051W, strain arl3, active compounds read low 0.974 | S. cerevisiae deletion strains, locus YPL055C, strain LGE1, active compounds read low 0.958 | S. cerevisiae deletion strains, locus YPL078C, strain atp4, active compounds read low 0.983 | S. cerevisiae deletion strains, locus YPL106C, strain sse1, active compounds read low 1.09 | S. cerevisiae deletion strains, locus YPL240C, strain hsp82, active compounds read low 1.02 | S. cerevisiae deletion strains, locus YPL241C, strain CIN2, active compounds read low 1 | S. cerevisiae deletion strains, locus YPL256C, strain CLN2, active compounds read low 0.995 | S. cerevisiae deletion strains, locus YPR119W, strain clb2, active compounds read low 1.01 | S. cerevisiae deletion strains, locus YPR141C, strain kar3, active compounds read low 1.01 | S. cerevisiae deletion strains, locus YPR163C, strain tif3, active compounds read low 0.993 | S. cerevisiae deletion strains, locus YPR167C, strain met16, active compounds read low 1.01 | S. cerevisiae deletion strains, strain wtn01, active compounds read low 1.02 | S. cerevisiae strains, strain wild type, active compounds read low 0.993
